Unmarked numbers belong to inactive results. Active and inactive are the calls of the source. No stated cut-off is given here; in the data, active means inhibition above about 44%; inactive means the rest.

The target in the assay is Steroidogenic factor 1 (Homo sapiens) (UniProt Q13285). The assay is described as follows: inverse agonism at SF1 nuclear receptor – cell-based, luminescence, high throughput, counter-screen for LRH-1 inverse agonist project (AID 651614).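 Further: cells cotransfected with StAR promoter reporter and SF1 expression vector; 0% = vehicle on cells with receptor and 100% = vehicle on cells lacking receptor.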 The conditions noted are these: cell-based SF1 luciferase reporter, at 3.6 µM, hits give high values.
Chain of Steroidogenic factor 1 (Homo sapiens) (Q13285 whole entry, looked up): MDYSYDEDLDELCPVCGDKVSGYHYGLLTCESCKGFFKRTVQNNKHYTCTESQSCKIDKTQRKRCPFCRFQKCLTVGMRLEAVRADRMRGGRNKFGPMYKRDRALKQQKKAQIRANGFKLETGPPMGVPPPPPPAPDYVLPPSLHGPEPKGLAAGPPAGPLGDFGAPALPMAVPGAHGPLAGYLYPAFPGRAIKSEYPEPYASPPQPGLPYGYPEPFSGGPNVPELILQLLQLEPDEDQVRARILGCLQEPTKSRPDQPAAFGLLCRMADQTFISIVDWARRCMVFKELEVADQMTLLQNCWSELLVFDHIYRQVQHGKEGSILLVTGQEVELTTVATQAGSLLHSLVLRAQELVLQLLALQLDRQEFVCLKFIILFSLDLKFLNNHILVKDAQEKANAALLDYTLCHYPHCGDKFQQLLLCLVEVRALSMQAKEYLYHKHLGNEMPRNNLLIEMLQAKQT
Turning to `CC(=O)Nc1cc(-c2cccnc2)cn2c(-c3ccc(F)cc3)cnc12`, the inhibition (as a rule, the relative decrease from the control value, in per cent) was 40.5%.

For `CCOc1ccc2c(c1)sc(N)[n+]2Cc1cc(C)cc2cccnc12`, the inhibition was 32.1%.

Consider `Nc1cccc(OCCCCCOc2cccc(N)c2)c1`, for which the inhibition is 54% (active).

Consider `COc1ccc(C2=Nn3c(nnc3-c3ccccc3OC)SC2)cc1OC1CCOC1` (stereo not given), for which the inhibition was 71.1% (active).

In the case of `N#Cc1ccc(NC(=O)COc2ccc(-n3cnnn3)cc2)cc1`, the inhibition was 35.9%.

Turning to `O=C(NCc1ccc2c(c1)OCO2)c1nn(-c2ccccc2)c(=O)c2ccccc12`, the inhibition was 53.3% (active).

`O=C(Nc1ccccc1C(=O)NCCCn1ccnc1)c1ccccc1`: the inhibition was 42.1%.

In the case of `O=C(NCc1ccco1)c1nn(-c2ccccc2)c(=O)c2ccccc12`, the inhibition was 53.4% (active).

On to `Cc1onc(-c2ccccc2Cl)c1-c1nc(-c2ccncc2)no1`, for which the inhibition is 52.9% (active).

In the case of `O=C(Nc1c(Cl)ccc2nsnc12)c1ccc([N+](=O)[O-])o1`, the inhibition was 64.9% (active).

Consider `CC1Cc2ccccc2N1C1=CC(=O)CC(C)(C)C1` (stereo not given), for which the inhibition is 51.9% (active).

Regarding `CC(C)c1ccc(NC(=O)CSc2nc(=O)[nH]c3c2CCCC3)cc1`, the inhibition was 47.3% (active).

With `O=C(CSc1n[nH]c(-c2ccccn2)n1)Nc1ccc(Cl)cc1`, the inhibition is 67.1% (active).

Take `O=C(Nc1ccc(F)cc1)c1oc2ccccc2c1NC(=O)C1CC1`: the inhibition is 62.2% (active).

On to `Cc1cc(-n2c(C)cc(C(=O)CSc3ncnc4ccccc34)c2C)no1`, for which the inhibition is 61.3% (active).

On to `O=C(c1ccc(Oc2ccc(Cl)cc2)c([N+](=O)[O-])c1)N1CCCC1`, for which the inhibition was 38%.

With `COC(=O)c1c(NC(=O)c2cccc(N3C(=O)CCC3=O)c2)sc2c1CCN(C(C)=O)C2`, the inhibition is 49.8% (active).

In the case of `CCOc1ccc(NC(=O)CSc2nc3cccnc3n2CCOC)cc1`, the inhibition was 62.1% (active).

Consider `Cc1no[n+]([O-])c1COc1ccccc1/C=N/n1nnnc1N`, for which the inhibition is 43% (active).

For the compound `COc1ccc(N2CCN(C(=O)CSc3nc4ccccc4c(=O)[nH]3)CC2)cc1`, the inhibition is 27.8%.

As to `COc1ccccc1NC(=O)CN1CCN(CC(=O)Nc2ccc3c(c2)OCCO3)CC1`, the inhibition was 49.5% (active).

As to `CCOCc1c(C(=O)Nc2ccccc2N2CCN(C)CC2)oc2ccccc12`, the inhibition is 73% (active).

`Clc1ccc2c(c1)-c1ccccc1C1=NCCN12`: the inhibition is 70.4% (active).

`Cc1ccc(CC(=O)Nc2ccncc2)cc1`: the inhibition was 64.9% (active).

Regarding `O=C(N/N=C/c1ccc([N+](=O)[O-])s1)C(O)c1ccccc1` (stereo not given), the inhibition was 62.2% (active).

For `O=C(O)/C=C/C(=O)Nc1ccccc1SC(F)(F)C(F)(F)C(F)(F)F`, the inhibition is 45.5% (active).

Consider `O=C(NCc1cccnc1)c1ccc(NC(=O)c2ccc(Br)cc2)cc1`, for which the inhibition is 91.9% (active).

As for `CC(=O)Nc1ccc(N=c2cc([N+](=O)[O-])cc(Cl)n2O)cc1`, the inhibition was 57.8% (active).

Take `CCn1nnc(NC(=O)c2ccc([N+](=O)[O-])o2)n1`: the inhibition was 59.9% (active).

As for `CCc1c(O)nc(SCC(=O)Nc2ccccc2C)n(-c2ccc(C)cc2)c1=O`, the inhibition is 66% (active).

With `C[C@H](CO)N1C[C@H](C)[C@H](CN(C)Cc2ccncc2)Oc2cc(-c3ccccc3F)ccc2S1(=O)=O`, the inhibition was 64.6% (active).

Turning to `CCOc1cc(/C=N/n2nnnc2N)ccc1OCc1c(C)no[n+]1[O-]`, the inhibition was 56.4% (active).

Consider `Cc1ccc(NC(=O)CNNC(=O)c2cccc([N+](=O)[O-])c2)cc1[N+](=O)[O-]`, for which the inhibition is 31.3%.

On to `CS(=O)(=O)N1CCN(c2ccccc2NC(=O)c2cc3ccccc3o2)CC1`, for which the inhibition is 33.7%.

With `O=C(Nc1ccccc1)c1oc2ccccc2c1NC(=O)C1CC1`, the inhibition is 50.5% (active).

With `CCOc1ccc(CCNC(=O)COC(=O)c2ccc(F)c(S(=O)(=O)N3CCOCC3)c2)cc1OCC`, the inhibition is 61.6% (active).

For `COc1cccc(C=Nc2ccc3c(c2)OCCO3)c1O`, the inhibition was -7.99%.

In the case of `NC(=S)N/N=C/c1ccc(C(F)(F)F)cc1`, the inhibition is 44.6% (active).

As for `Cc1ccc2cccc(OCC(=O)NCCC3=CCCCC3)c2n1`, the inhibition was 58.1% (active).

On to `CCOc1ccc(NC(=O)CSc2nccn(-c3ccc4c(c3)OCCO4)c2=O)cc1`, for which the inhibition was 60.7% (active).
